Source: PubChem BioAssay (National Center for Advancing Translational Sciences (NCATS))
TRb-SRC2 inh: qHTS for Inhibitors of the Interaction of Thyroid Hormone Receptor and Steroid Receptor Coregulator 2; Thyroid hormone receptor beta (Homo sapiens), P10828; Potency, µM (top dose mostly 106 µM), most hits filed as inhibitors; 280,000 tested, 0.065% active; TRbeta-SRC2 peptide binding, fluorescence polarization; receptor liganded with 1 µM T3; also: nearly all actives have a fitted effect of over 50% in size
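Decrease in fluorescence polarization of 20 nM Texas Red SRC2 coactivator peptide flagged inhibition of its binding to 0.6 uM TRb LBD; 1 uM T3 included, incubation 5 hr, ex 555/em 632 nm.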
RGS12 GoLoco inh: qHTS Assay for Inhibitors of RGS12 GoLoco Motif Activity (Red Fluorophore); Potency, µM (highest dose often 61.6 µM), hits mostly inhibitors; 230,000 tested, 0.44% active; Gai1:RGS12 GoLoco peptide FP, rhodamine, 10 min; Guanine nucleotide-binding protein G(i) subunit alpha-1 (Homo sapiens), P63096; active = well fitted inhibition curve with a large enough effect, not every such curve was filed as active; inactive = no such curve, though single readings can be large or run the other way; also: nearly all actives have a fitted effect of over 30% in size
Target sequence (P63096 whole entry, looked up): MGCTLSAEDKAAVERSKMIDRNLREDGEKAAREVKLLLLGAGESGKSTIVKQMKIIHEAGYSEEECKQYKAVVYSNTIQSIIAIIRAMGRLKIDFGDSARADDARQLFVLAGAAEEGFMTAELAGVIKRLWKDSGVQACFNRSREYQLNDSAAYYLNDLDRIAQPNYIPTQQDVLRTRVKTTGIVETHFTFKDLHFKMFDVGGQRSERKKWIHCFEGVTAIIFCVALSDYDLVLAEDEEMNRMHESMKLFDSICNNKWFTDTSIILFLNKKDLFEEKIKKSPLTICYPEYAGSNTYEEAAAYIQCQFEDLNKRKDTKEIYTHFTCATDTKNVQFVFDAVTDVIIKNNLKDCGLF
Tau fibril ThT: qHTS for Inhibitors of Tau Fibril Formation, Thioflavin T Binding; 270,000 tested, 2.1% active; Potency, µM (highest dose often 57.4 µM), hits mostly inhibitors; AID 1460, 2008; Microtubule-associated protein tau (Homo sapiens), P10636; recombinant tau K18 P301L, heparin-induced fibrillization, ThT fluorescence; also: nearly all actives have a fitted effect of over 55% in size
Target sequence (P10636 561-689 P618L limits assumed): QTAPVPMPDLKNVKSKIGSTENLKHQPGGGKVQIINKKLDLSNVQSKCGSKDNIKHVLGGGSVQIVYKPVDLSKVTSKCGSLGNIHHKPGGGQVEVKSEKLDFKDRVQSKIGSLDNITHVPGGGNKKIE
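Heparin-induced fibrillization of the P301L-mutant K18 repeat-domain fragment of human tau was followed by ThT binding in quantitative high-throughput format.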
TR SRC2 fluor cs: Total Fluorescence Counterscreen for Inhibitors of the Interaction of Thyroid Hormone Receptor and Steroid Receptor Coregulator 2; Potency, µM (highest dose often 106 µM); TRb/SRC2 Texas Red total fluorescence interference; 280,000 tested, 0.29% active; AID 1479, 2009; active = well fitted curve in either direction with a large enough effect; inconclusive = small, poorly fitted or top-dose-only effect
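Human TRb ligand-binding domain at 0.6 uM with 20 nM Texas Red SRC2 peptide in Tris buffer containing 1 uM T3 and 5% DMSO, incubated with compound 5 h at ambient temperature. Total fluorescence (555/632 nm) calculated as parallel + 2 × perpendicular.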
Tau fluor cs: Counterscreen qHTS for Inhibitors of Tau Fibril Formation, Fluorescence Polarization; 280,000 tested, 0.93% active; Potency, µM (doses to about 57.7 µM); tau K18 P301L Alexa594 fluorescence, heparin fibrillization; also: nearly all actives have a fitted effect of over 55% in size
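Human tau K18 P301L (15 uM unlabeled, 0.24 uM Alexa 594-labeled) in 100 mM sodium acetate pH 7 with 20 uM heparin, 6 hr at 37 C. ThT 30 uM added, 1 hr ambient; Alexa 594 FP and total fluorescence read at 555/632 nm.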
Tau fibril FP: qHTS for Inhibitors of Tau Fibril Formation, Fluorescence Polarization; Microtubule-associated protein tau (Homo sapiens), P10636; K18 P301L tau heparin fibrillization, Alexa594 FP, 6 h; Potency, µM (highest dose often 57.7 µM), hits mostly inhibitors; 280,000 tested, 0.39% active; also: nearly all actives have a fitted effect of over 55% in size
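Heparin (20 uM) drove fibril formation of recombinant tau K18 P301L, 15 uM unlabeled with 0.24 uM Alexa 594 label, for 6 hr at 37 C in 100 mM sodium acetate pH 7. Fluorescence polarization (555/632 nm) read 1 hr after 30 uM ThT.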
A number is an active result; [ ] = dose if it differs, or a comment. In the library only some 3.2% were active in any assay of this set; here they are far more common. Unless noted, calls follow the shape of the dose curve; as a rule, active = well fitted curve in the direction sought with a large enough effect; inconclusive = small, poorly fitted or top-dose-only effect, or another doubt; inactive = no such curve, though single readings can be large; an effect the other way counts as inactive or inconclusive.

What do the screens show for `O=C(COC(=O)C1CC(O)CN1S(=O)(=O)c1ccc(Cl)cc1)c1ccccc1Cl` (stereo not drawn)?
TRb-SRC2 inh: inactive; RGS12 GoLoco inh: inactive; Tau fibril ThT: inactive; TR SRC2 fluor cs: inactive; Tau fluor cs: inactive; Tau fibril FP: inactive

Results for Cc1ccc(/C(C#N)=C\c2ccc(N3CCOCC3)o2)cc1 ?
TRb-SRC2 inh: inactive; RGS12 GoLoco inh: inactive; Tau fibril ThT: 10µM; TR SRC2 fluor cs: inactive; Tau fluor cs: inconclusive; Tau fibril FP: inconclusive

How did O=[N+]([O-])c1cc(/C=N/n2cnnc2)ccc1N1CCCC1 do in these assays?
TRb-SRC2 inh: inactive; RGS12 GoLoco inh: inactive; Tau fibril ThT: 7.94µM; TR SRC2 fluor cs: inactive; Tau fluor cs: inactive; Tau fibril FP: inactive

What do the screens show for `COc1ccc(Cl)cc1Nc1nc2ccc(C(=O)c3ccccc3)cc2n2cnnc12`?
TRb-SRC2 inh: inactive; Tau fibril ThT: inactive; TR SRC2 fluor cs: inactive; Tau fluor cs: inactive; Tau fibril FP: inactive

How did Cc1cc2n(n1)C(c1cn(-c3ccccc3)nc1C)Nc1ccccc1-2 (stereo not drawn) do in these assays?
TRb-SRC2 inh: inactive; RGS12 GoLoco inh: inactive; Tau fibril ThT: inactive; TR SRC2 fluor cs: inactive; Tau fluor cs: inactive; Tau fibril FP: inactive

How did COc1cc(NC(=O)c2ccc([N+](=O)[O-])o2)ccc1NC(=O)c1cccs1 do in these assays?
TRb-SRC2 inh: inactive; RGS12 GoLoco inh: inactive; Tau fibril ThT: inconclusive; TR SRC2 fluor cs: inactive; Tau fluor cs: inactive; Tau fibril FP: inactive

Results for O=[N+]([O-])c1cc(Cl)ccc1N1CCN(c2ccccc2O)CC1 ?
TRb-SRC2 inh: inactive; RGS12 GoLoco inh: inactive; Tau fibril ThT: 14.1µM; TR SRC2 fluor cs: inactive; Tau fluor cs: 15.8µM[quencher]; Tau fibril FP: inactive

What do the screens show for `O=[N+]([O-])c1ccc(-c2ccc(/C=N/c3c(-c4ccco4)nc4ccccn34)o2)c(Cl)c1`?
TRb-SRC2 inh: inactive; RGS12 GoLoco inh: inactive; Tau fibril ThT: 2µM; TR SRC2 fluor cs: inactive; Tau fluor cs: inactive; Tau fibril FP: inactive

How did COC(=O)C1=C(C)N(Cc2ccccc2)C(=O)/C1=C\c1ccco1 do in these assays?
TRb-SRC2 inh: inactive; RGS12 GoLoco inh: inactive; Tau fibril ThT: 15.8µM; TR SRC2 fluor cs: inactive; Tau fluor cs: inconclusive; Tau fibril FP: inactive

What do the screens show for `O=C1Nc2ccc(F)cc2C12Nc1ccccc1-c1nnc(SCc3ccccc3Cl)nc1O2` (stereo not drawn)?
TRb-SRC2 inh: inactive; RGS12 GoLoco inh: inactive; Tau fibril ThT: 28.2µM; TR SRC2 fluor cs: inactive; Tau fluor cs: inconclusive; Tau fibril FP: inconclusive

Results for Cc1nc(N=Nc2ccc(O)cc2)n[nH]1 ?
TRb-SRC2 inh: inactive; RGS12 GoLoco inh: inactive; Tau fibril ThT: inactive; TR SRC2 fluor cs: inactive; Tau fluor cs: inactive; Tau fibril FP: inactive

How did O=C(/C=C/c1ccco1)c1ccc(O)cc1 do in these assays?
TRb-SRC2 inh: inactive; RGS12 GoLoco inh: inactive; Tau fibril ThT: inconclusive; TR SRC2 fluor cs: inactive; Tau fluor cs: inactive; Tau fibril FP: inactive

What do the screens show for `CCCCCC(=O)Nc1nc(C)c(-c2csc(Nc3ccccc3OC)n2)s1`?
TRb-SRC2 inh: inactive; RGS12 GoLoco inh: inactive; Tau fibril ThT: inconclusive; TR SRC2 fluor cs: inactive; Tau fluor cs: 11µM[quencher]; Tau fibril FP: inconclusive

How did O=C1C(NS(=O)(=O)c2cccs2)=C(N2CCN(Cc3ccccc3)CC2)C(=O)c2ccccc21 do in these assays?
TRb-SRC2 inh: inactive; RGS12 GoLoco inh: inactive; Tau fibril ThT: 16µM; TR SRC2 fluor cs: inactive; Tau fluor cs: inconclusive; Tau fibril FP: inactive

Results for COC(=O)C1=C2N(Cc3ccccc3)C(C)=C(C(=O)OC)C(c3ccccc3)N2C(=O)[C@](O)(C(=O)OC)C1 (stereo partly drawn) ?
TRb-SRC2 inh: inactive[11.2 µM]; Tau fibril ThT: inactive[11.5 µM]; TR SRC2 fluor cs: inconclusive; Tau fluor cs: inactive[11.6 µM]; Tau fibril FP: inactive[11.6 µM]

What do the screens show for `CCOc1ccc(NCC(=O)N/N=C/C=C/c2ccccc2)cc1`?
TRb-SRC2 inh: inactive; RGS12 GoLoco inh: inactive; Tau fibril ThT: 11µM; TR SRC2 fluor cs: inactive; Tau fluor cs: inconclusive; Tau fibril FP: inactive
